PubChem BioAssay (NCI)
About 83,000 compounds went through this panel and 20% of them were active in at least one assay; those are over-represented in the sample as a whole.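 Step 1: grow cells in 96-well plates. Step 2: add test compound at a single concentration. Step 3: incubate 48 h. Step 4: record percent growth.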 Values without a mark were called inactive. Activity calls are given as the source filed them. How the source made its calls: active means growth percent below 10; inactive means the rest.

test system: LOX IMVI melanoma; experiment: NCI-60 one-dose screen, 48 h (100 = growth as untreated, 0 = no growth, -100 = all killed); details: 10 µM unless noted

CCCCCCCCN(CCCCCCCC)C(=O)CCl was tested. Which growth did it give?
Its growth is -63.3% (active).

With O=C(Nc1ccc(-n2ccc3c(NC(=O)c4ccccc4)nccc32)cc1)c1ccc(N2CCOCC2)c(C(F)(F)F)c1 as the compound, how does the growth read?
Its growth is 13.4%.

For O=C1/C(=C/c2ccccc2)SC(=Nc2ccccc2)N1Nc1ccccc1, which growth is on record?
The growth was -62.1% (active).

C[N+](C)(C)CC(=O)N/N=C\c1ccco1 was tested. Which growth did it give?
The growth was 101%.

How did the growth turn out when CC(C)CCSc1nc(-c2ccc(F)cc2)c(C#N)c(N2CCN(C)CC2)n1 was run?
The growth was 77.6%.

How did the growth turn out when CC(=O)Oc1c(Cl)c(Cl)c(Cl)c(Cl)c1Cl was run?
Its growth is 93.1%.

CN(C)c1nc(-c2cccs2)n2nc(-c3ccc(Cl)cc3)cc2n1 was tested. Which growth did it give?
Its growth is 26.5%.

Which growth does the source give for COc1nccc2c(Sc3ccccc3)nc(N)nc12 here?
The growth was 107%.

c1cn2cc(-c3ccc4ncn(C5CCCCC5)c4c3)nc(-c3ccc4c(c3)ncn4C3CCCCC3)c2n1 was tested. Which growth did it give?
Its growth is -87.4% (active).

With CCc1onc(-c2ccc(OC)cc2)c1-c1ccccc1OCCN(CC)CC as the compound, how does the growth read?
The growth was 71.9%.

How did the growth turn out when CCN(CCC#N)c1ccccc1 was run?
The growth was 102%.

With S=C(S)Oc1cccc2cccnc12 as the compound, how does the growth read?
Its growth is 98.9%.

With COc1ccccc1CNCCCN1C(=O)c2ccc3c4c(ccc(c24)C1=O)C(=O)N(CCCNCCCN)C3=O as the compound, how does the growth read?
Its growth is -7.09% (active).

How did the growth turn out when CC(C)c1ccc(-c2cnc3nonc3n2)cc1 was run?
Its growth is 26.1%.

For CN1CCCN(CCNc2nccc(-c3c(-c4cccc(O)c4)nc4sccn34)n2)S1(=O)=O, which growth is on record?
Its growth is 14.2%.

For COc1ccccc1CNCCCN1C(=O)c2ccc3c4c(ccc(c24)C1=O)C(=O)N(CCCCNCCCN)C3=O, which growth is on record?
Its growth is -10% (active).

For CCC(=O)OCc1ccc(OC)cc1, which growth is on record?
The growth was 98%.

How did the growth turn out when COc1ccc2[nH]cc(C3(c4c[nH]c5ccc(OC)cc45)C(=O)Nc4ccc(F)cc43)c2c1 was run?
The growth was 58.5%.

How did the growth turn out when CN1C(=O)NC(Cc2c[nH]c3c(Cl)cccc23)C1=O (stereo unspecified) was run?
Its growth is 99.7%.

For NC(N)=N/N=C/c1ccc(Cl)cc1, which growth is on record?
Its growth is 86.3%.

For CC(C)(c1ccccc1)c1cc(O)c(C(C)(C)c2ccccc2)cc1O, which growth is on record?
The growth was 32.7%.

For COc1cc(-c2nn(C(=O)NCCN3CCN(C)CC3)cc2-c2ccncc2)ccc1Cl, which growth is on record?
Its growth is 85.9%.

For CCCCCCCCCCCCCCCCCC(=O)[O][Sn]([CH2]CCC)([CH2]CCC)[CH2]CCC, which growth is on record?
Its growth is -92.7% (active).

How did the growth turn out when CC(C)c1nc2ccccc2n1CC(=O)N/N=C/c1cccc(O)c1 was run?
Its growth is 99.6%.

With O=C(Nc1ccc(Cl)cc1)c1cc(-c2ccc(Cl)cc2)c2sc(=O)[nH]c2n1 as the compound, how does the growth read?
Its growth is 13.4%.

With Oc1ccc(-c2nnc3c4[nH]ccc4ncn23)cc1 as the compound, how does the growth read?
The growth was 89.9%.

How did the growth turn out when Cc1nc(N)nc2c1CCC(Nc1ccccc1)S2 (stereo unspecified) was run?
Its growth is 97%.

NNC(=O)CSc1nc2scc(-c3ccccc3)c2c(=O)n1-c1ccccc1 was tested. Which growth did it give?
Its growth is 78.7%.

With COC(=O)C(Br)(C(=O)OC)C(Br)C(Br)C(Br)c1ccccc1 (stereo unspecified) as the compound, how does the growth read?
The growth was 9.1% (active).

For COc1cnc2c(c1)C(=O)c1c-2n(CCCN2CCN(C)CC2)c(=O)c2cc(Cl)ccc12, which growth is on record?
The growth was 38.2%.

For COc1cc([N+](=O)[O-])cc(OC)c1OC, which growth is on record?
The growth was 100%.

For O=c1oc2ccccc2cc1-c1cc(-c2ccc(-c3cc(-c4cc5ccccc5oc4=O)nc(-c4cc5ccccc5oc4=O)c3)cc2)cc(-c2cc3ccccc3oc2=O)n1, which growth is on record?
The growth was 102%.

For CCCCCCCOc1cccc(/C=C2\N=C3SCCCN3C2=O)c1, which growth is on record?
Its growth is 96.2%.

Which growth does the source give for CN(C)c1ccc(C2(Cl)c3ccccc3N(C)c3ccccc32)cc1 here?
Its growth is 27.6%.

For O=C(Nc1cccc(-n2ccc3c(NC(=O)c4ccccc4)nccc32)c1)c1ccc(N2CCOCC2)c(C(F)(F)F)c1, which growth is on record?
The growth was 9.86% (active).

How did the growth turn out when Fc1ccc(-c2nc(-c3ccc(-c4nc5ccc(F)cc5[nH]4)cc3)no2)cc1 was run?
Its growth is 43.5%.

Which growth does the source give for Clc1ccc(C2=NN[C@H](c3cn(-c4ccccc4)nc3-c3ccccc3)C2)cc1 here?
Its growth is 49.7%.

With CNC1=C([N+](=O)[O-])C(c2ccccc2O)C(C#N)=C(c2cccs2)O1 (stereo unspecified) as the compound, how does the growth read?
The growth was 87.3%.

test system: SK-MEL-28 melanoma; experiment: as above; details: 10 µM unless noted

With CCCCCCCCN(CCCCCCCC)C(=O)CCl as the compound, how does the growth read?
Its growth is 110%.

With O=C(Nc1ccc(-n2ccc3c(NC(=O)c4ccccc4)nccc32)cc1)c1ccc(N2CCOCC2)c(C(F)(F)F)c1 as the compound, how does the growth read?
The growth was 25.3%.

With O=C1/C(=C/c2ccccc2)SC(=Nc2ccccc2)N1Nc1ccccc1 as the compound, how does the growth read?
Its growth is 8.52% (active).

With C[N+](C)(C)CC(=O)N/N=C\c1ccco1 as the compound, how does the growth read?
Its growth is 105%.

CC(C)CCSc1nc(-c2ccc(F)cc2)c(C#N)c(N2CCN(C)CC2)n1 was tested. Which growth did it give?
The growth was 96.5%.

With CC(=O)Oc1c(Cl)c(Cl)c(Cl)c(Cl)c1Cl as the compound, how does the growth read?
The growth was 104%.

How did the growth turn out when CN(C)c1nc(-c2cccs2)n2nc(-c3ccc(Cl)cc3)cc2n1 was run?
Its growth is 79.2%.

COc1nccc2c(Sc3ccccc3)nc(N)nc12 was tested. Which growth did it give?
Its growth is 106%.

c1cn2cc(-c3ccc4ncn(C5CCCCC5)c4c3)nc(-c3ccc4c(c3)ncn4C3CCCCC3)c2n1 was tested. Which growth did it give?
The growth was -19.8% (active).

Which growth does the source give for CCc1onc(-c2ccc(OC)cc2)c1-c1ccccc1OCCN(CC)CC here?
Its growth is 100%.

CCN(CCC#N)c1ccccc1 was tested. Which growth did it give?
The growth was 113%.

S=C(S)Oc1cccc2cccnc12 was tested. Which growth did it give?
The growth was 109%.

With COc1ccccc1CNCCCN1C(=O)c2ccc3c4c(ccc(c24)C1=O)C(=O)N(CCCNCCCN)C3=O as the compound, how does the growth read?
The growth was 22.7%.

How did the growth turn out when CC(C)c1ccc(-c2cnc3nonc3n2)cc1 was run?
Its growth is 73.9%.

For CN1CCCN(CCNc2nccc(-c3c(-c4cccc(O)c4)nc4sccn34)n2)S1(=O)=O, which growth is on record?
Its growth is 18.1%.

For COc1ccccc1CNCCCN1C(=O)c2ccc3c4c(ccc(c24)C1=O)C(=O)N(CCCCNCCCN)C3=O, which growth is on record?
The growth was -19.4% (active).

CCC(=O)OCc1ccc(OC)cc1 was tested. Which growth did it give?
The growth was 111%.

For COc1ccc2[nH]cc(C3(c4c[nH]c5ccc(OC)cc45)C(=O)Nc4ccc(F)cc43)c2c1, which growth is on record?
The growth was 96.4%.

How did the growth turn out when CN1C(=O)NC(Cc2c[nH]c3c(Cl)cccc23)C1=O (stereo unspecified) was run?
Its growth is 115%.

With NC(N)=N/N=C/c1ccc(Cl)cc1 as the compound, how does the growth read?
Its growth is 93.5%.

With CC(C)(c1ccccc1)c1cc(O)c(C(C)(C)c2ccccc2)cc1O as the compound, how does the growth read?
The growth was 53.2%.

How did the growth turn out when COc1cc(-c2nn(C(=O)NCCN3CCN(C)CC3)cc2-c2ccncc2)ccc1Cl was run?
Its growth is 68.1%.

CCCCCCCCCCCCCCCCCC(=O)[O][Sn]([CH2]CCC)([CH2]CCC)[CH2]CCC was tested. Which growth did it give?
The growth was -94.8% (active).

CC(C)c1nc2ccccc2n1CC(=O)N/N=C/c1cccc(O)c1 was tested. Which growth did it give?
The growth was 97.2%.

For O=C(Nc1ccc(Cl)cc1)c1cc(-c2ccc(Cl)cc2)c2sc(=O)[nH]c2n1, which growth is on record?
The growth was 25.2%.

For Oc1ccc(-c2nnc3c4[nH]ccc4ncn23)cc1, which growth is on record?
Its growth is 102%.

Cc1nc(N)nc2c1CCC(Nc1ccccc1)S2 (stereo unspecified) was tested. Which growth did it give?
The growth was 114%.

NNC(=O)CSc1nc2scc(-c3ccccc3)c2c(=O)n1-c1ccccc1 was tested. Which growth did it give?
Its growth is 111%.

For COC(=O)C(Br)(C(=O)OC)C(Br)C(Br)C(Br)c1ccccc1 (stereo unspecified), which growth is on record?
Its growth is 108%.

With COc1cnc2c(c1)C(=O)c1c-2n(CCCN2CCN(C)CC2)c(=O)c2cc(Cl)ccc12 as the compound, how does the growth read?
The growth was -53.8% (active).

Which growth does the source give for COc1cc([N+](=O)[O-])cc(OC)c1OC here?
The growth was 104%.

Which growth does the source give for O=c1oc2ccccc2cc1-c1cc(-c2ccc(-c3cc(-c4cc5ccccc5oc4=O)nc(-c4cc5ccccc5oc4=O)c3)cc2)cc(-c2cc3ccccc3oc2=O)n1 here?
Its growth is 108%.

With CCCCCCCOc1cccc(/C=C2\N=C3SCCCN3C2=O)c1 as the compound, how does the growth read?
The growth was 100%.

For CN(C)c1ccc(C2(Cl)c3ccccc3N(C)c3ccccc32)cc1, which growth is on record?
Its growth is 52.4%.

O=C(Nc1cccc(-n2ccc3c(NC(=O)c4ccccc4)nccc32)c1)c1ccc(N2CCOCC2)c(C(F)(F)F)c1 was tested. Which growth did it give?
The growth was 32.8%.

Fc1ccc(-c2nc(-c3ccc(-c4nc5ccc(F)cc5[nH]4)cc3)no2)cc1 was tested. Which growth did it give?
The growth was 80.5%.

How did the growth turn out when Clc1ccc(C2=NN[C@H](c3cn(-c4ccccc4)nc3-c3ccccc3)C2)cc1 was run?
The growth was 39%.

How did the growth turn out when CNC1=C([N+](=O)[O-])C(c2ccccc2O)C(C#N)=C(c2cccs2)O1 (stereo unspecified) was run?
Its growth is 93.3%.
